Bioassay records: PubChem, National Center for Advancing Translational Sciences (NCATS)
The list is not random: actives were taken first. Their share in the collection is about 19%.
DT40 TDP1 no CPT: qHTS for Inhibitors of human tyrosyl-DNA phosphodiesterase 1 (TDP1): qHTS in cells in absence of CPT. DT40 Tdp1-/- hTDP1 cells, no CPT, ATP luminescence, 48 h. Potency, µM (titrated, usually from 46.2 µM), actives largely listed as inhibitors. 420,000 tested, 15% active. AID 686978, 2013; note: nearly all actives have a fitted effect of over 55% in size
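Luminescent ATP content (CellTiter-Glo) served as the growth readout. Knockout chicken DT40 cells expressing human TDP1 were exposed to compounds without camptothecin for a minimum 48 hr at 37 °C.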
TDP1 cell CPT: qHTS for Inhibitors of human tyrosyl-DNA phosphodiesterase 1 (TDP1): qHTS in cells in presence of CPT; chicken DT40 Tdp1-/-;hTDP1 cells + 20 nM CPT, ATP luminescence, 48 h; Potency, µM (series often up to 46.2 µM), hits mostly inhibitors; 420,000 tested, 12% active; note: nearly all actives have a fitted effect of over 55% in size
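Chicken DT40 Tdp1-/- cells stably complemented with human TDP1 were seeded at 400 cells/well in medium containing 20 nM camptothecin, exposed to pin-transferred compounds, and grown at 37 °C for at least 48 hr. Viability was read as ATP luminescence.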
HT1080NT lethal: qHTS for induction of synthetic lethality in tumor cells producing 2HG: qHTS for the HT-1080-NT fibrosarcoma cell line | 360,000 tested, 1.6% active | Potency, µM (top dose mostly 46.1 µM), most hits filed as cytotoxic | HT-1080-NT fibrosarcoma viability, CellTiter-Glo ATP luminescence, 48 h;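 note: NT is the 2HG producing partner of a matched IDH1 knockdown line; nearly all actives have a fitted effect of over 55% in size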
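750 cells/well, RPMI + 5% FBS; 2 h settle, compound pin-transfer, 48 h at 37 degrees C. CellTiter-Glo 10 min RT, luminescence. Normalized to DMSO and media-only wells.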
ELG1 DNA repair: qHTS screen for small molecules that inhibit ELG1-dependent DNA repair in human embryonic kidney (HEK293T) cells expressing luciferase-tagged ELG1; HEK293T ELG1-luciferase reporter, luminescence, 16 h; DNA damage induced by 5-fluorouridine; Potency, µM (doses to about 46.1 µM), actives largely listed as inhibitors; 330,000 tested, 2.3% active; note: nearly all actives have a fitted effect of over 55% in size
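Step one: seed 2,000 cells per well. Step two: pin-transfer compound or DMSO alongside 5-fluorouridine. Step three: incubate 16 hr, 37 °C, 5% CO2. Step four: add ONE-Glo, wait 30 min, read luminescence.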
HT1080 IDH1KD tx: qHTS for induction of synthetic lethality in tumor cells producing 2HG: qHTS for the HT-1080-IDH1KD cell line; Potency, µM (titrated, usually from 46.1 µM), hits mostly cytotoxic; AID 686971, 2013; HT-1080 IDH1 knockdown viability, ATP luminescence, 48 h; 360,000 tested, 2% active
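CellTiter-Glo luminescence after 48 h compound exposure at 37 degrees C of IDH1-knockdown HT-1080 cells in 5% FBS RPMI. %Activity scaled between DMSO wells and cell-free media wells, with curves fitted and assigned curve classes.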
IL-1B inflam inh: qHTS for Inhibitors of Inflammasome Signaling: IL-1-beta AlphaLISA Primary Screen | AID 743279, 2014 | activity change, % at 57.5 µM | THP-1 LPS/ATP IL-1B secretion, AlphaLISA, 16 h; hits give low values | 360,000 tested, 4.7% active; in the data active = activity change below about -50%; inconclusive = mostly about -30% to -49%
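THP-1 cells pretreated 1 hr with compounds (up to 57.5 uM final), then stimulated with LPS (250 ng/mL final) plus ATP (1.25 mM final); secreted IL-1B measured by AlphaLISA after 16 hr, decreased signal indicating inhibition.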
Numbers stand for hits; 0 = inactive; ? = inconclusive; - = no result shown; ! = not active in a repeat; [ ] = dose if it differs, or a comment. Unless noted, calls come from the whole dose curve; as a rule, active = well fitted curve in the direction sought with a large enough effect; inconclusive = small, poorly fitted or top-dose-only effect, or another doubt; inactive = no such curve, though single readings can be large; an effect the other way counts as inactive or inconclusive.

SMILES	DT40 TDP1 no CPT	TDP1 cell CPT	HT1080NT lethal	ELG1 DNA repair	HT1080 IDH1KD tx	IL-1B inflam inh
O=C(/C=C/c1ccnc2ccccc12)c1cccs1	13µM	4.6µM	18µM	?	18µM	-118
Cc1ccc(CNS(=O)(=O)c2ccc3[nH]c4c(c3c2)CCCC4)cc1	0	0	-	-	-	-
CC(C)CC(=O)N1CCN(S(=O)(=O)c2ccc(C3CCCCC3)cc2)CC1	11.6µM	20.6µM	0	0	0	0
Cc1cc(S(=O)(=O)NCc2ccccc2)ccc1OCC(=O)N1CCCC1	0	0	0	0	0	0
C[C@@H](C(=O)NCc1ccccn1)[C@@H]1C[C@@]1(C)[C@@H](NC(=O)OCc1ccccc1)c1ccccc1	13µM	23µM	0	0	0	0
CC1=C(C(N)=O)C(c2ccc(C(C)C)cc2)n2nc(SCc3ccccc3F)nc2N1 (centres undefined)	0	0	-	-	-	-
COc1ccc(-c2sc(Nc3ccccc3)n[n+]2C)c(C)c1C	21µM	21µM	0	0	0	0
CN(C(=O)c1ccc(NC(=O)Cc2ccc(NC(=O)C3CCCN(C(=O)CCc4ccccc4)C3)cc2)cc1)C1CC1 (centres undefined)	13µM	?	0	0	0	0
O=C(NC(=S)Nc1ccc(CN2CCCCC2)cc1)c1cc2ccccc2o1	21µM	23µM	0	0	0	0
COc1ccc(NS(=O)(=O)c2ccc(O)c(NC(=O)c3ccc(S(=O)(=O)N4CCCCCC4)cc3)c2)cc1	?	0	?	0	?	0
C=CCc1ccc(OCc2ccc(C(=O)Nc3ccc(NC(C)=O)cc3)o2)c(OC)c1	16µM!	?	0	?	0	0
CC(C)Sc1nc2sccc2c(=O)n1-c1ccccc1	?	?	0	0	0	0
Cc1ccc(C2CCN(C(=O)Nc3ccc(F)cc3)C2)cc1 (centres undefined)	?	0	0	?	0	-68
COc1cc(-c2nnc3sc(-c4cccs4)nn23)cc(OC)c1OC	11.6µM	?	0	?	0	0
COCCNc1cc(-c2ccccc2C)ncn1	0	0	-	-	-	-
O=C(OCc1cc(=O)n2ccsc2n1)c1ccccc1NCCO	0	0	0	?	0	0
COc1ccc(NS(=O)(=O)c2cc(NC(=O)COc3ccc(OC)cc3)ccc2N2CCOCC2)cc1	0	?	0	0	0	0
O=C(c1ccccc1)N1CCN(c2ccc(NCc3ccc4c(c3)OCO4)cc2)CC1	18µM	15µM	0	?	?	0
O=C(CCCCn1c(=O)c2ccccc2n(CC(=O)Nc2cccc(F)c2)c1=O)NCc1ccccc1Cl	0	0	-	-	-	-
CCOc1ccc2cc(C3CC(c4ccco4)=NN3S(=O)(=O)c3ccccc3)c(Cl)nc2c1 (centres undefined)	?	?	0	0	0	0
O=C(Nc1ccccc1Oc1ccccc1)C1CCCC1	0	0	0	0	0	0
CN(C)C(=O)COc1ccc(C(=O)/C=C/c2cccnc2)cc1	13µM	16µM	?	?	?	-101
Cn1c(=O)c2[nH]c(Cc3cccc4ccccc34)nc2n(C)c1=O	16.4µM	?	0	-	0	0
CC(=O)Nc1ccc(NC(=S)NC(=O)c2cc3ccccc3o2)cc1	0	0	0	?	0	0
CCCNC(=O)C1CC(c2ccc(C(F)(F)F)cc2)=NO1 (centres undefined)	11.6µM	11.6µM	0	?	0	0
COc1cccc(NC(=O)c2sc3nc4n(c(=O)c3c2C)CCC4)c1	15µM!	?	0	?	0	0
O=C(c1cncs1)N(Cc1cc2cc3c(cc2nc1N1CCOCC1)CCC3)CC1CCCO1 (centres undefined)	0	0[9.04 µM]	-	-	-	-
CC1(C)Cc2c(c(N3CCOCC3)nc3sc(C(=O)Nc4cccc(Cl)c4)c(N)c23)CO1	?	18µM	0	0	0	0
CCCC(=O)N(CCN1CCOCC1)c1nc2c(F)cc(F)cc2s1	0	0	0	?	0	0
CN(C)S(=O)(=O)c1cccc(NC(=S)NC(=O)C2CCCCC2)c1	18µM	?	0	?	0	0
